Consider 22 compounds from ChEMBL document CHEMBL4513135, “CO-ADD screening of IQOG CSIS (Spain) compounds”.

Among all 23,000 compounds or so, about 30 (0.1%) showed an effect of 50% or more. What follows is part of a selection rich in strong results, with near analogues and random picks from the rest. Results with a measured potency or affinity are listed apart.

This assay has as its system Pseudomonas aeruginosa. Particulars: Concentration 32 ug.mL-1; ASSAY_TEST Inhibition of Bacterial Growth; detection method Absorption (OD600); MEDIA CAMHB; plate type 384well; NBS; CORNING #3640; time 18 hr.
As a reminder, the Inhibition is the share of the control response that was lost under treatment. High values mean a strong effect, low ones a weak effect. Take `C#CCN(C)Cc1cc2cc(OCCCCC3CCN(Cc4ccccc4)CC3)ccc2n1C`: the Inhibition was 12.81%. As for `CCCC(C)NNC(=O)Cc1c[nH]c2ccccc12` (configuration not stated), the figure is 22.46%; as for `N#Cc1cc(C#N)c(N2CCCC2)nc1N1CCCC1`, 50.45%; as for `CC1=NC(=Cc2ccccc2)C(=O)S1`, 24.56%. To `CNC(=O)c1c(Cl)c2cc(OCc3ccccc3)ccc2n1C` belongs 34.06%; to `CNC(=O)NC1(C(=O)O)CC1c1ccccc1` (configuration not stated), 50.33%; to `N#Cc1cc(C#N)c(N2CCCC2)nc1N`, 9.99%. On to `C#CCN(C)Cc1cc2cc(OCCCCC3CCN(Cc4ccccc4)CC3)ccc2n1C.Cl`, for which the Inhibition is given as 51.07%.

In turn, `C#CCN(C)Cc1cc2cc(OCCC3CCN(Cc4ccccc4)CC3)ccc2n1C.Cl` registered an Inhibition of 5.95%. To `N#CC1=C(N)Oc2c(ccc3ccccc23)C1c1ccc(O)cc1` (configuration not stated) belongs 17.58%; to `Cl.N#Cc1cc(C#N)c(N2CCCC2)nc1Cl`, 9.12%; to `COc1ccc2cc(C3C(C(C)=O)=C(C)Oc4nc5c(c(N)c43)CCC5)c(Cl)nc2c1` (configuration not stated), 8.84%. Compound `COc1ccc(C2c3c(nc4c(c3N)CCCC4)Oc3ccc4ccccc4c32)cc1` (configuration not stated) yielded an Inhibition of 16.04%.

`COc1ccc(C=C2N=C(c3ccccc3)SC2=O)cc1` returned an Inhibition of 50.12%. As for `Nc1c2c(nc3c1c1ccccc1n3Cc1ccccc1)CCCC2`, the figure is 35.2%.

On to `CC(C)NNC(=O)Cc1c[nH]c2ccccc12`, for which the Inhibition was 53.17%. As for `COc1cccc(C2c3c(nc4c(c3N)CCCC4)Oc3ccc4ccccc4c32)c1` (configuration not stated), the figure is 38.82%. To `COC(=O)C1(NC(=O)c2ccccc2)CC1c1ccccc1` (configuration not stated) belongs 23.63%. As for `COc1ccc(C=C2N=C(c3ccccc3)OC2=O)cc1`, the figure is 9.34%; as for `O=C(Cc1c[nH]c2ccccc12)NNCc1ccccc1`, 23.11%; as for `CCOC(=O)/C(C#N)=C\c1ccc([N+](=O)[O-])cc1`, 5.37%. `CN(N=O)C(=O)NC1(C(=O)O)CC1c1ccccc1` (configuration not stated) registered an Inhibition of 47.22%.
